107 compounds from ChEMBL document CHEMBL4513216, “Probing the Open Global Health Chemical Diversity Library for Multistage-Active Starting Points for Next-Generation Antimalarials” (ACS Infect Dis, 2020) can be followed below.

Out of some 69,000 compounds screened, about 8,600 (12%) showed an effect of 50% or more. This is one part of a sample in which strong results are shown more often than they occur.

The test system of the assay is Plasmodium berghei. Kind of assay: Screen against P. berghei liver stage (PbLuc), transformed with Luciferase, at 10uM. It is filed as functional, HepG2. The following applies: tested at 10 uM.
Turning to `O=C(NCC1(N2CCOCC2)CCSC1)Nc1ccccn1` (configuration not stated), the INHIBITION came out at 18.6%.
`O=C(CC1=CCCCC1)Nc1ncn(CC(=O)N2CCCCCC2)n1`: the INHIBITION was determined as -18.4%.
On to `CC(C)NC(=O)C(c1ccccc1)N1CCn2c(nnc2C2CC2)C1` (configuration not stated), for which the INHIBITION was determined as 50.4%.
Turning to `Cn1ccc2c(C(=O)N3CCCC3c3noc(C4CC4)n3)cccc21` (configuration not stated), the INHIBITION came out at 19.2%.
As for `Cc1nc(CN(C)C2CCN(CCCOc3ccccc3)C2)no1` (configuration not stated), the INHIBITION was 31.9%.
Regarding `OC(CN1CCOCC1)c1ccc(Br)cc1` (configuration not stated), the INHIBITION came out at 1.56%.
Take `Cc1ccc(N2CCC3(CCC(=O)N3Cc3ccncc3)CC2)nn1`: the INHIBITION was determined as 3.17%.
For `Cn1ccnc1CN1CCN2C[C@H](OCc3ccccc3)C[C@H]2C1`, the INHIBITION is reported as -25.2%.
`CC(C)C(NC(=O)C1CC1)c1cc(O)nc(-c2cccnc2)n1` (configuration not stated): the INHIBITION was 3.4%.
Regarding `N#CCCN(C(=O)CCc1cscn1)c1ccc2c(c1)OCCO2`, the INHIBITION is listed as -7.46%.
Regarding `Cc1cnn(CC2CCCN2C(=O)c2cccc(F)c2F)c1` (configuration not stated), the INHIBITION is -65.3%.
With `CNc1nc(N2CCN(C)C(CCO)C2)nc2c1CCC2` (configuration not stated) the figure was 23.5%; with `CC(Cn1cncn1)NC(=O)c1cn(Cc2ccccc2F)nn1` (configuration not stated), 68.8%; with `COCCN1CCc2cc(C(=O)O)c(NCC3CC3)nc2CC1`, -17.2%.
For `CN(C(=O)c1ccc(C#N)cc1)c1nnc(C2CCOC2)s1` (configuration not stated), the INHIBITION was -0.585%.
With `COC(=O)N1CCCCC1C(=O)N1CCN(c2ncccc2C)CC1` (configuration not stated), the INHIBITION is 12.7%.
For the compound `Cc1cccc(C(=O)NC(C(=O)NCc2ccc(O)nc2)C(C)C)c1` (configuration not stated), the INHIBITION was 28.7%.
For `CC(=O)Nc1nc(C(=O)N2CCCC(n3cncn3)C2)cs1` (configuration not stated), the INHIBITION is recorded as 67.6%.
`CCN1C(=O)C2(CCOCC2)c2cc(NC(=O)c3csnn3)ccc21`: the INHIBITION is -35.2%.
With `Cc1nnc([C@H]2C[C@H]3OCC[C@H]3N(S(=O)(=O)N(C)C)C2)o1` the figure was 54.1%; with `CN1CCO[C@@H]2CN(C(=O)COc3cccc(Cl)c3)C[C@@H]2C1`, 34.9%.
`Cc1ccc(CC(=O)NC2CCN(c3cccc(Cl)c3)C2)cn1` (configuration not stated): the INHIBITION was 42.7%.
Consider `Cc1nnc(C(C)N2CCc3[nH]c4ccccc4c3C2)o1` (configuration not stated), for which the INHIBITION was 32%.
With `COCCN1C(=O)[C@@H]2CC[C@H]1CN(c1nccc(C)n1)C2` the figure was -39.2%; with `COc1ccc(NC(C)=O)cc1OCc1cccnc1`, 66.5%; with `CCn1c(C)nc2cc(NC(=O)CC3CCCCO3)ccc21` (configuration not stated), 27.5375%.
Regarding `CC(Cn1ccnc1)NC(=O)N1CCN(Cc2ccsc2)CC1` (configuration not stated), the INHIBITION is recorded as 31.9%.
In the case of `O=C(NCCN1CCC(c2cccs2)CC1)c1ccccc1C(F)(F)F`, the INHIBITION stood at 40.9%.
In the case of `COc1cc(OC)cc(C(=O)NCc2nn(C)c3c2COCC3)c1`, the INHIBITION is recorded as 24.2%.
The value for `CC(C)NC(=O)c1ccc2c(c1)nc1n2CCN(Cc2ccco2)C1` was -11.4%; that for `O=C(NC1CCCN(CCCc2ccccc2)C1)c1ccc(Cl)s1` (configuration not stated) was 35.1%; that for `CNC(=O)C1Cn2ccnc2C2(CCN(Cc3cccs3)CC2)O1` (configuration not stated) was 46.2%.
`Cc1nc(C)n(C2CCCN(C(=O)CCc3cn(C)nc3C)C2)n1` (configuration not stated): the INHIBITION was 21.5%.
As to `CCOCCCNCc1cc2c(C)cc(C)cc2n2c(=O)n(C)nc12`, the INHIBITION came out at 51.5%.
As for `CC(C)(C)N1CCN(C(=O)Nc2cc(C(F)(F)F)c[nH]c2=O)CC1`, the INHIBITION is 33.3%.
The value for `O=C(Cc1ccc(O)c(Cl)c1)N1CCCCC1CCn1cccn1` (configuration not stated) was 60.1%.
With `O=C(NCCCO)C1(CC2CC(c3ccc(F)cc3)=NO2)CCOCC1` (configuration not stated) the figure was 36%; with `Cn1cc(S(=O)(=O)NCCc2ccsc2)cn1`, 70.9%.
Take `CN(C)[C@H]1CCCCN(Cc2cnc(NCc3ccccc3)nc2)C1`: the INHIBITION is 57.5%.
For the compound `O=C(NCCNc1ccccn1)N1CCC(O)CC1`, the INHIBITION worked out at 7.585%.
With `O=C([C@@H]1CCO[C@@H]2CCN(Cc3ccsc3)C[C@@H]21)N1CCCC1` the figure was 38.1%.
Turning to `Cc1nn(C)c2nc(N(CCOc3ccccc3)CC3CCCO3)sc12` (configuration not stated), the INHIBITION was determined as 85.9%.
As for `COCC1CN(Cc2ccncc2)Cc2nn(CC3CC3)cc21` (configuration not stated), the INHIBITION is reported as 29.9%.
With `O=C(NC1CCCC1)c1cc(Cn2cnc3ccccc32)on1` the figure was 5.8%.
`Cc1nccn1-c1ccc(NS(=O)(=O)c2cccnc2)cn1`: the INHIBITION is 6.94%.
Take `NC(=O)c1cn[nH]c1C1CCCN1C(=O)COc1ccccc1` (configuration not stated): the INHIBITION is on record as 52.7%.
For `CCOc1ccccc1C(C(=O)O)N(C)Cc1nc(C)c[nH]1` (configuration not stated), the INHIBITION is reported as 21.1%.
The value for `O=C(NCc1cn2c(n1)CN(CC1CCOCC1)CC2)C1CCC1` was 60.2%; that for `Cc1nc2ccccn2c1CN1C[C@@H](CN(C)CCO)[C@@H](CO)C1` was 29%; that for `CC(C)N1CCOC(CC(=O)N2CCCN(c3ccc(F)cc3)CC2)C1` (configuration not stated) was 22.1%.
With `Fc1ccc(Nc2ccc(C3CCN(Cc4ncc[nH]4)CC3)nc2)nc1` the figure was 56.9%; with `COc1ccc(CNC(=O)c2ccc(Br)cn2)cc1`, 49%; with `CCN(CCO)C(=O)c1cc(Cn2c(C)nc3ccccc32)[nH]n1`, 24.9%.
The value for `CN(CC(=O)Nc1cc(CC2CCCCC2)n[nH]1)S(C)(=O)=O` was -37%; that for `COc1ccc(C2CCN(S(=O)(=O)CCCC#N)CC2)cc1` was 59.1%.
Take `COCCN1CCN(c2cccc(C)n2)Cc2ccc(C)nc21`: the INHIBITION is 53.9%.
As to `Cc1c[nH]c(CN2CCCCC2CCc2cccc(O)c2)c(C)c1=O` (configuration not stated), the INHIBITION is 39.9%.
`CC1=N[C@@]2(CC[C@@H]3CN(CC4CC4)C[C@@H]32)C(=O)N1CC1CC1`: the INHIBITION is recorded as 12.4%.
With `CS(=O)(=O)N1C[C@@H]2COC[C@@H](CC(=O)N3CCCCO3)[C@@H]2C1` the figure was 28.2%.
The value for `COCCC(=O)N1CCC2(CCN(Cc3cccc(F)c3)CC2)C1` was 49.7%.
As to `COc1cc(N2CCN(Cc3ccsc3)C(CCO)C2)nc(N)n1` (configuration not stated), the INHIBITION is recorded as 23.3%.
The value for `Cc1cnn(CC(C)NCc2ccc(C#N)cc2)c1` (configuration not stated) was 32.8%; that for `CN(C)CCN1CCC2(CC1)CN(Cc1cccnc1)C(=O)CO2` was 41.2%; that for `COCC1CN(Cc2ccoc2)Cc2nn(C)cc21` (configuration not stated) was 24.1%.
Turning to `Cc1cc(N2CCC(c3ncc[nH]3)CC2)c2ccccc2n1`, the INHIBITION stood at 41.6%.
Take `O=C1[C@H]2CN(c3ncccn3)C[C@H]2CN1Cc1ccncc1`: the INHIBITION came to 4.71%.
`CN1CCc2ncc(CNc3cc(N(C)C)ncn3)n2CC1`: the INHIBITION stood at 21.6%.
The value for `O=C(NCc1cncc2c1CCN(Cc1ccoc1)C2)C1CC1` was 5.96%; that for `N#Cc1cccc(N2CCOC3(CNCCOC3)C2)n1` (configuration not stated) was 32.7%.
Turning to `Cc1nc(N2CCC(C(O)c3nccn3C)CC2)c2nc(C)oc2n1` (configuration not stated), the INHIBITION was determined as 42.1%.
With `CCCS(=O)(=O)NCc1cccnc1OCC` the figure was -1.53%.
Consider `Cc1noc(C)c1-c1ccc(C2CCCN2C(=O)c2cccnc2)nc1` (configuration not stated), for which the INHIBITION is recorded as -5.71%.
With `O=C(CCCN1CCOCC1)N1CCCC(CO)(CC2CC2)C1` (configuration not stated) the figure was -4.21%; with `O=C(Cc1ccccc1Cl)NCCN1CCC(c2cccs2)CC1`, 56.6%.
Consider `CNCC(=O)N1CC(c2cc(Nc3ncccn3)nc(C)n2)C1`, for which the INHIBITION came to 29.6%.
Regarding `O=C(CN1CCOCC1)Nc1cc(C(F)(F)F)ccc1-n1cccc1`, the INHIBITION is on record as 42.6%.
Take `CCN1CCC2(CC1)CC(NC(=O)NC)c1cc(C)ccc12` (configuration not stated): the INHIBITION is given as -25%.
Consider `CCc1nc(CN(C(C)=O)C2CCN(CCc3ccncc3)C2)no1` (configuration not stated), for which the INHIBITION is recorded as 66.7%.
The value for `CCOC(=O)CC(c1cccc(OC)c1OC)c1c(C)[nH][nH]c1=O` (configuration not stated) was 3.6%; that for `CCOCC1CN(c2ncccn2)Cc2cnn(CC3CCOCC3)c21` (configuration not stated) was 22.5%.
As to `COCC(=O)N1CCC2(CC1)COc1ccccc1S(=O)(=O)N(C)C2`, the INHIBITION was determined as 66.8%.
As for `Cc1ccc(-c2cccc(-c3ccn(CCN4CCCC4)n3)c2)nn1`, the INHIBITION amounted to 46.8%.
With `Cc1cnc(C(=O)N2CCOCC2c2ccccc2)cn1` (configuration not stated) the figure was 43.6%.
With `OCCC[C@@H]1CN(c2ncc(Cl)cc2Cl)CC[C@@H]1N1CCOCC1`, the INHIBITION is 1.93%.
Turning to `Cc1cn2nc(N3CCCC3Cn3nc(C)nc3C)sc2n1` (configuration not stated), the INHIBITION worked out at -39.7%.
The value for `Cn1cccc(NC(=O)NCc2cccc(CO)c2)c1=O` was 42.4%; that for `CC(CN1CCOCC1)NC(=O)N1CCCC1` (configuration not stated) was -15%.
Take `c1cncc(OCc2noc3c2CN(Cc2cccs2)CC3)c1`: the INHIBITION is listed as -26.5%.
On to `Cc1nnc(NC(=O)NC(C)Cn2cccn2)s1` (configuration not stated), for which the INHIBITION is recorded as -21.9%.
As for `CN1CC(Oc2ccccc2)=NC(SCC(=O)c2ccccc2)=N1`, the INHIBITION worked out at 1.98%.
Consider `CCN1CCN(c2ncc3c(=O)n(Cc4ccco4)ccc3n2)CC1`, for which the INHIBITION was 67.5%.
With `Cc1ccc(CC(=O)N2CCC(Nc3ccc(C)nn3)CC2)cn1` the figure was 1.78%; with `O=C(O)CCc1ccc(S(=O)(=O)Nc2cnn(CC(F)(F)F)c2)cc1`, 28.1%.
`CCCSc1ncc(-c2nccn2CCO)cn1`: the INHIBITION is 35.1%.
Turning to `CCC(O)CNc1ccc(-c2nc(CC(C)C)no2)cn1` (configuration not stated), the INHIBITION was found to be 1.79%.
As to `COc1cc(F)c(-n2cnc(CCNC(C)=O)c2)cc1F`, the INHIBITION is reported as 4.1%.
On to `O=C(NCc1nncn1C1CCCCC1)C1CNCCO1` (configuration not stated), for which the INHIBITION is recorded as 33.4%.
Take `Cn1cccc1C(=O)NCc1cnc2n1CCN(CC1CCOCC1)C2`: the INHIBITION is 20.4%.
For the compound `Cn1cc(C(=O)N2CCC(c3cc(CCO)n(C)n3)C2)cn1` (configuration not stated), the INHIBITION is 0.696%.
As to `O=C(C[C@@H]1COC[C@H]2CN(CC3CCOCC3)C[C@@H]12)N1CCCCO1`, the INHIBITION is reported as 76.4%.
`Cc1nc(CNCC2CN(C3CC3)CCO2)cs1` (configuration not stated): the INHIBITION was 27.4%.
`Cc1cc2c(cc1CN1CCCCC1CCn1ccnc1C)OCO2` (configuration not stated): the INHIBITION is recorded as 13.7%.
For the compound `O=C(Nc1cccnc1)[C@H]1C[C@H]2CN(S(=O)(=O)C3CC3)C[C@@H]1O2`, the INHIBITION is given as 48.6%.
Consider `O=C1N[C@H]2OCCC[C@H]2[C@H](c2ccccc2C(=O)O)N1`, for which the INHIBITION stood at -0.495%.
For `COc1c(C)cnc(CN(C)C2CCOC3(CCOCC3)C2)c1C` (configuration not stated), the INHIBITION is on record as 43.6%.
`CC1CN(C)c2ccccc2CN1CCn1cncn1` (configuration not stated): the INHIBITION was 38%.
As to `Cc1ccsc1CN1CCC(n2cc(C(O)c3ccccc3)nn2)CC1` (configuration not stated), the INHIBITION stood at 72.1%.
